# AMA1-RON2 inh = qHTS for Inhibitors of AMA1-RON; Towards Development of Antimalarial Drug Lead: Primary Screen; Plasmodium falciparum AMA1 (3D7) - RON2 peptide interaction; AlphaScreen AMA1-biotinylated RON2 peptide binding; Potency, µM (titrated, usually from 58.2 µM), for the others: at the top dose activity change, negative = inhibition, hits mostly inhibitors; actives 0.2% (n = 360,000);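 also: 0% = vehicle wells and -100% = peptide control; nearly all actives have a fitted effect of over 45% in size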
#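 AMA1 (3D7) with his tag at 25 nM final met compounds first, then biotinylated RON2 peptide at 25 nM; detection used donor plus acceptor beads, 10 µg/mL apiece, read by AlphaScreen after 30 min at room temperature.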
# HCV inh = qHTS Assay for Inhibitors of Hepatitis C Virus (HCV) | Huh7.5.1 HCVcc-Cre infection, luciferase reporter, 44 h | actives 3.4% (n = 340,000) | AID 651820, 2012 | Potency, µM (doses to about 41.8 µM), inactives show at the top dose activity change, negative = inhibition, actives largely listed as inhibitors; also: % is scaled to controls: 0 for no effect and ±100 for the full control effect
#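 A cell-based infection assay in which seeded cells (1,000 per well) receive test compound after 4 h, are inoculated with HCVcc-Cre at approximately 0.5 moi, and are incubated 44 h before luminescence detection.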
# Pf growth 48h = Primary qHTS for delayed death inhibitors of the malarial parasite plastid, 48 hour incubation; P. falciparum luciferase growth in erythrocytes, 48 h; Potency, µM (highest dose often 28.7 µM), without a hit: at the highest dose activity change, negative = inhibition, most hits filed as inhibitors; actives 5.9% (n = 310,000); AID 504832, 2011; also: % is scaled to controls: 0 for no effect and ±100 for the full control effect
#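 Luciferase-expressing parasites in RBCs, 2% Hct / 0.1% parasitemia final; RPMI 1640 + 0.5% Albumax; 37 C, 5% CO2, one generation; luminescence read-out, lower signal = inhibition.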
# SARS PLP yeast = qHTS of Yeast-based Assay for SARS-CoV PLP | actives 0.19% (n = 330,000) | S. cerevisiae expressing SARS-CoV PLpro, growth rescue | Potency, µM (doses to about 32.9 µM), for the others: at the highest dose activity, positive = growth rescue, actives largely listed as activators; calls by dose curve; also: 0% is about no effect; nearly all actives have a fitted effect of over 55% in size
# NS1 inh = qHTS Assay for Inhibitors of Influenza NS1 Protein Function; AID 2326, 2010; actives 0.4% (n = 270,000); Potency, µM (titrated, usually from 46.1 µM), inactives show top-dose activity, positive = more growth; calls by dose curve; also: actives are rising curves; nearly all actives have a fitted effect of over 50% in size
#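 Compounds were scored for reversing the slow growth caused by influenza A NS1 in S. cerevisiae, measured by optical density at 600 nm. Assay medium contained 2% galactose at pH 6.0; NS1-free yeast of the same strain were the positive control.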
# Pf growth 96h = Primary qHTS for delayed death inhibitors of the malarial parasite plastid, 96 hour incubation; P. falciparum luciferase reporter growth, 96 h; Potency, µM (doses to about 28.7 µM), for inactives: at the highest dose activity change, negative = inhibition, hits mostly inhibitors; actives 6.9% (n = 320,000); also: % is scaled to controls: 0 for no effect and ±100 for the full control effect
#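 Erythrocytes infected with luciferase-expressing P. falciparum were dispensed at 2% hematocrit and 0.05% parasitemia (final), then incubated with compounds 96 hours at 37 C in 5% CO2. Luminescence after detection reagent addition reported growth.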
# Starred values were filed as active, the others as inactive; i = inactive; ? = inconclusive; . = not tested or not shown; ! = not active in a repeat; [ ] = remark or other dose. Rows were chosen to be rich in hits. Some 12% of all compounds tested hit in one or more screens of this group. Unless noted, calls follow the shape of the dose curve; as a rule, active = well fitted curve in the direction sought with a large enough effect; inconclusive = small, poorly fitted or top-dose-only effect, or another doubt; inactive = no such curve, though single readings can be large; an effect the other way counts as inactive or inconclusive. Potency is read from the fitted curve at half-maximal effect.
SMILES,AMA1-RON2 inh,HCV inh,Pf growth 48h,SARS PLP yeast,NS1 inh,Pf growth 96h
CSc1ccc(NC(=O)C(C)N2CCN(C)CC2)cc1 (stereo not given),?,11.8%,3.7%[0.00184 µM],-0.2%,-2.9%,11.6%
CC(C)N1CCc2c(sc(NC(=O)c3ccco3)c2C(N)=O)C1,30.9%,-12.3%,0.465µM*,3.4%,26.4%,?
Cc1cc(OCCOCCNC(C)C)cc(C)c1Cl,-27.9%,?,.,-12.0%,0.3%,4.6%
CCOc1ccc(NC(=S)N2CCN(S(=O)(=O)c3ccc(OC)cc3)CC2)cc1,-12.6%,.,?,-0.9%,11.7%,?
Cc1ncc(CN2CCCC(C(=O)Nc3ccc(-c4cccc(F)c4)cc3)C2)n1C (stereo not given),-14.2%,3.55µM*,14.7µM*,-8.5%,-13.2%,2.6%
COc1ccc(C(c2nnnn2CCc2ccccc2)N2CCN(C3CCCC3)CC2)cc1OC (stereo not given),-13.2%,2.5%,-18.9%,2.3%,-6.4%,0.586µM*
COCCNC(=O)c1cc2sc3ccccc3c2s1,-2.2%,?,78.3%,-15.1%,-54.6%,23.9%
O=C(CCCN1C(=O)/C(=C/c2ccccc2Cl)SC1=S)Nc1ccccn1,-14.5%,?,-18.1%,-2.9%,4.1%,?
CCOC(=O)c1c(NC(=O)COC(=O)c2ccccc2NC)sc(C(=O)N(C)C)c1C,28.6%,12.6µM*,?,-1.7%,16.9%,5.22µM*
O=C1/C(=C\c2cccc(O)c2O)SC(=S)N1Cc1ccccc1,-6.1%,25.1µM*,?,-8.9%,-18.2%,?
COc1ccc(-c2c(-c3ccccc3OC)oc3ccccc23)cn1,7.0%,?,?,1.5%,.,?
COC(=O)C1=C(C)NC2=C(C(=O)CCC2)C1c1ccc(-c2ccsc2C(=O)OC)o1 (stereo not given),-1.5%,-9.2%,?,1.8%,10.0%,11.7µM*
COc1cccc(CN(C)C(=O)c2cccc(S(=O)(=O)N3CCN(Cc4ccccc4)CC3)c2)c1OC,16.6%,7.94µM*,?,0.2%,.,?
O=C(CSc1nc2ccccc2c(=O)n1CCCN1CCOCC1)NCCc1ccccc1,3.1%,7.8%,.,3.0%,.,.
CC(=O)Nc1ccc(NCN2C(=O)[C@@H]3[C@H]4CC[C@H](C4)[C@@H]3C2=O)cc1,-9.0%,3.4%,18.8%,-14.6%,4.5%,28.1%
CN1/C(=C\C(=O)c2ccco2)c2ccccc2CC1(C)C,-1.5%,0.8%,-0.2%,0.1%,2.1%,9.28µM*
CCOC(=O)c1ccc(Cn2cnc3ccccc3c2=O)cc1,10.8%,5.5%,-12.3%,0.7%,-5.4%,13.1µM*
O=C(CCC1CCCN(C2C3CC4CC(C3)CC2C4)C1)NCc1ccc(F)c(F)c1 (stereo not given),-8.9%,-13.5%,-22.9%,1.1%,-4.2%,3.6%
Cc1cc(C)cc(N2C(=O)CC(Sc3ncn[nH]3)C2=O)c1 (stereo not given),3.3%,0.2%,-7.6%,-5.0%,-12.9%,i
Cc1ccc(Nc2nnc(SCC(=O)c3ccc(Br)s3)s2)c(C)c1,6.9%[11.6 µM],7.4%,-4.0%,-11.3%,?,1.04µM*
O=C(NCC1CCCO1)C(c1cccs1)N(C(=O)c1ccc(-c2ccccc2)[nH]1)C1CCCC1 (stereo not given),4.5%[2.32 µM],-27.6%,10.4µM*,16.1%,23.8%,?
c1cncc(-c2nc(NCC3CCCO3)c3ccccc3n2)c1 (stereo not given),7.8%,?,?,-2.1%,1.3%,?
COc1ccc(C(=O)Nc2cccc(S(=O)(=O)NCc3ccco3)c2)cc1,-17.3%,?,.,7.1%,.,.
O=C(CSc1nc(Nc2ccccc2)nc(N2CCOCC2)n1)Nc1ccc2c(c1)OCCO2,-16.5%,-26.8%,9.28µM*,-1.2%,-44.8%,.
Cc1c(NS(=O)(=O)c2cc(C(=O)N(C)Cc3ccccc3)ccc2Cl)c(=O)n(-c2ccccc2)n1C,-0.8%,-4.1%,.,-10.1%,.,.
SMILES,AMA1-RON2 inh,HCV inh,Pf growth 48h,SARS PLP yeast,NS1 inh,Pf growth 96h
Cc1ccc(/C=C(\NC(=O)c2ccccc2)C(=O)NC(Cc2ccccc2)C(=O)O)cc1 (stereo not given),6.9%[11.6 µM],7.5%,1.2%,1.3%,16.2%,0.522µM*
COc1cccc(-c2ccc(NC(=O)C3CCCN(Cc4cnn(C)c4C)C3)cc2)c1 (stereo not given),0.6%,?,-26.4%,2.7%,0.1%,19.5%
COc1ccc(C(CNC(=O)C2COc3ccccc3O2)N2CCCC2)cc1 (stereo not given),-12.0%,5.2%,-23.8%,1.3%,.,?
CCCN(CCC)C(=O)c1ccc2nc(-c3ccc(OC)c(OC)c3)c(-c3ccc(OC)c(OC)c3)nc2c1,29.2%,?,7.38µM*,1.1%,-7.4%,17.0%
CC(=O)c1ccc2c(c1)C1C=CCC1C(C(=O)O)N2 (stereo not given),3.98µM*,-6.2%,32.9%,0.2%,14.2%,22.1%
CC(C)c1ccc(NC(=O)CSc2n[nH]c(=O)n2-c2cccnc2)cc1,-4.7%,-3.9%,-3.3%,0.2%,10.5%,13.1µM*
Cc1ccccc1C(=O)NNC(=O)CSc1nc(-c2ccccc2)cc(=O)[nH]1,97.9%,-26.4%,15.0%,3.5%,7.6%,?
Cc1csc2nc(O)c(C(=O)NCCC3=CCCCC3)c(=O)n12,41.4%,-2.1%,10.4µM*,-0.4%,.,?
Cc1ccc2c(c1)c1ccc3c(c1n2C)C(=O)C=CC3=O,-26.3%,11.2µM*,?,-6.1%,-66.5%,?
COCc1ccc(-c2ccc3c(c2)c(C#Cc2ccsc2)c(-c2cc(OC)cc(OC)c2)n3C)cc1,-2.9%,3.3%,?,6.9%,.,?
Cc1cc(Nc2ccc3ccccc3c2)n2ncnc2n1,6.6%,-16.5%,0.131µM*,-2.9%,3.2%,-6.2%
CCOC(=O)N1CCC(=C2c3ccc(Cl)cc3CCc3cccnc32)CC1,-11.0%,?,11.7µM*,-22.9%,-42.8%,10.4µM*!
O=S(=O)(c1ccccc1)N1CN2CN(C1)CN(S(=O)(=O)c1ccccc1)C2,.,.,.,.,2.6%,.
CC(=O)c1ccc(NC(=O)C(C)OC(=O)/C=C/c2ccco2)cc1 (stereo not given),-0.1%,?,.,-1.7%,.,.
CC1CCCC(NC(=O)CSc2ncnc3ccccc23)C1C (stereo not given),14.7%,-1.7%,.,-6.2%,.,.
CC(Oc1ccc2ccccc2c1)C(=O)NNC(=O)Nc1ccccc1F (stereo not given),100.1%,-0.4%,35.6%,-2.1%,-11.8%,-20.7%

# Bioassay records as filed in PubChem BioAssay.
